ALOX12 inhib – 12-hLO (ALOX12) enzyme inhibition. purified 12-hLO, xylenol orange hydroperoxide absorbance. Potency, µM (doses to about 57.1 µM), actives largely listed as inhibitors. 0.12% of 150,000 active. AID 1452; active = well fitted inhibition curve with a large enough effect; inconclusive = small, poorly fitted or top-dose-only effect; also: nearly all actives have a fitted effect of over 55% in size
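150 nM 12hLO, 25 mM Hepes pH 7.0 + 0.01% Triton X-100; cpd preinc 15 min RT; 40 uM arachidonic acid, 30 min RT; Fe-XO 30 min; A573/A405 ratio as read-out.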
Lamin A splicing – LMNA splicing modulation; Potency, µM (doses to about 46.1 µM), hits mostly inhibitors; 0.01% of 200,000 active; AID 1487; HeLa LMNA splicing GFP/RFP minigene ratio, 48 h; active = well fitted inhibition curve with a large enough effect in the signal ratio, with a control signal flat, not every such curve was filed as active; inconclusive = small, poorly fitted or top-dose-only effect, or effect the other way, or a change in a side signal; the % refers to the signal ratio
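Read-out is the ratio of GFP to DsRed2 object intensity, acquired by 488 nm laser-scanning cytometry on HeLa lamin A-EGFP minigene reporter cells. Compound incubation 48 hrs at 37 °C in Opti-MEM with 2% FBS; DMSO 0.5% final.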
ALDH1A1 block – blocks purified human ALDH1A1 activity; P00352; Purified ALDH1A1, NADH fluorescence, propionaldehyde substrate; Potency, µM (series often up to 75.3 µM), usual class: inhibitors; 7.3% of 220,000 active; AID 1030
HPGD block – inhibitors of human 15-hydroxyprostaglandin dehydrogenase (HPGD); 4.3% of 150,000 active; Potency, µM, hits mostly inhibitors; AID 894; purified HPGD, NADH fluorescence kinetic, PGE2 substrate; P15428
Target sequence (P15428 whole entry, looked up): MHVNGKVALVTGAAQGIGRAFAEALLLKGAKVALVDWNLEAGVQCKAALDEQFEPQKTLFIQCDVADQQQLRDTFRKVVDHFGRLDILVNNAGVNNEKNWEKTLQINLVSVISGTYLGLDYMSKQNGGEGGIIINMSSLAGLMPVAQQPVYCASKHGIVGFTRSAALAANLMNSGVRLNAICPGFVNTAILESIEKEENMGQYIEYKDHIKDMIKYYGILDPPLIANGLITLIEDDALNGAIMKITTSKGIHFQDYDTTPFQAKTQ
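20 nM HPGD preincubated 15 min at room temperature with compound in 50 mM Tris-HCl pH 8, 0.01% Tween 20. Started with 1 mM NAD+ and 30 uM prostaglandin E2; NADH fluorescence (360/450 nm) read 5 times over 30-s intervals, last minus first.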
PNC assembly inh – inhibitors of perinucleolar compartment assembly | PC3M PTB-GFP, PNC prevalence imaging, 16 h; stronger effect = lower value | activity change (PNC), negative = inhibition, % at 10 µM | 3.1% of 140,000 active | AID 2417;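 active = readout at or below -70, meaning at least 70% loss of cells showing the perinucleolar compartment, a nuclear body marking cancer cells; inconclusive = readout between -30 and a set limit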
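PC3M cells stably expressing PTB-GFP, 750–1000 cells/well, treated 16 h at 37 °C with compound (23 nl of library stock), in duplicate. After paraformaldehyde fixation and Hoechst stain, imaged at 20x; PNC prevalence scored by image analysis.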
Each line names hits and unclear results; the compound was inactive in the other large screens; ! = not active in a repeat. This is a sample that favours compounds with a hit; in the whole collection about 10% have one here. Unless noted, calls follow the shape of the dose curve; as a rule, active = well fitted inhibition curve with a large enough effect (not every such curve was filed as active); inconclusive = small, poorly fitted or top-dose-only effect, or another doubt; inactive = no such curve, though single readings can be large or run the other way.

CC1=NOC(=O)/C1=C\c1ccc(-c2cccc(Cl)c2)o1	ALDH1A1 block inconclusive, HPGD block 3.2µM
Cc1ccc(/C=C/C(=O)N2CCN(Cc3ccccc3)CC2)o1	ALDH1A1 block 8.91µM
NC(N)=NS(=O)(=O)c1ccc(NC(=S)NC(=O)c2ccc3c(c2)OCO3)cc1	ALDH1A1 block 25µM (no result: ALOX12 inhib, Lamin A splicing, HPGD block, PNC assembly inh)
Cc1cc2c(cc1Cl)C(c1ccccc1C)CC(=O)O2 (stereo not drawn)	ALDH1A1 block inconclusive (no result: Lamin A splicing, PNC assembly inh)
Cc1ccc(OCCC(=O)Nc2ccc(F)c(Cl)c2)cc1	none
O=C(CN1CCN(c2ccc(O)cc2)CC1)Nc1cc(S(=O)(=O)N2CCCC2)ccc1Cl	ALDH1A1 block 14µM (no result: ALOX12 inhib, Lamin A splicing, HPGD block, PNC assembly inh)
CC(C)(C)NC(=O)CON=C1c2ccccc2-c2ccccc21	Lamin A splicing inconclusive, HPGD block inconclusive
Oc1ccc(-c2nc3cnccn3c2Nc2ccc3c(c2)OCCO3)cc1	ALOX12 inhib inconclusive, Lamin A splicing inconclusive, ALDH1A1 block 40µM, HPGD block 11µM
O=c1c(-c2cccs2)nc2cncnc2n1C1CC1	ALDH1A1 block inconclusive, HPGD block inconclusive (no result: Lamin A splicing, PNC assembly inh)
CC(C)[C@H]1COC(c2cccc([N+](=O)[O-])c2)=N1	none (no result: Lamin A splicing, PNC assembly inh)
Cc1c(C(=O)Nc2cccc(F)c2)oc2c1-c1nn(Cc3c(F)cccc3Cl)cc1CC2	none (no result: ALOX12 inhib, ALDH1A1 block, HPGD block, PNC assembly inh)
Cc1ccccc1CNS(=O)(=O)c1ccccc1[N+](=O)[O-]	ALDH1A1 block inconclusive (no result: ALOX12 inhib, HPGD block, PNC assembly inh)
N=C(N)SC(c1ccccc1)c1ccccc1	none (no result: Lamin A splicing, PNC assembly inh)
CCOc1ccccc1-c1nc(C(N)=O)c2c(n1)n(-c1ccc3c(c1)OCO3)c(=O)n2C	none (no result: ALOX12 inhib, ALDH1A1 block, HPGD block, PNC assembly inh)
O=C(CN1CCOCC1)NC1CC2CCC1C2 (stereo not drawn)	ALDH1A1 block 25µM, PNC assembly inh inconclusive
CC1CCCN(CCC(=O)c2ccc(Br)cc2)C1 (stereo not drawn)	Lamin A splicing inconclusive, ALDH1A1 block 0.126µM, HPGD block 3.98µM
Cn1c(N2CCCCC2)nc2c1c(=O)[nH]c(=O)n2C	ALDH1A1 block inconclusive, PNC assembly inh -105.7
O=C(Nc1cccnc1)c1ccccc1Oc1ccccc1	ALDH1A1 block 17.8µM
O=C(Nc1cccnc1)c1ccc(Oc2ccccc2)cc1	Lamin A splicing inconclusive, PNC assembly inh inconclusive
CCOC(=O)C(CC)Sc1ncnc2nc[nH]c12 (stereo not drawn)	PNC assembly inh -100
CCCCc1c(O)n(-c2ccccc2)[nH]c1=O	none (no result: Lamin A splicing, PNC assembly inh)
CCc1ccc(C(=O)NN(C(=O)c2ccc(CC)cc2)C(C)(C)C)cc1	Lamin A splicing inconclusive, HPGD block 25µM
CC1CCC2(CC1)NC(=O)N(CC(=O)c1cn(CCC#N)c3ccccc13)C2=O (stereo not drawn)	ALDH1A1 block 7.1µM (no result: ALOX12 inhib, Lamin A splicing, HPGD block, PNC assembly inh)
Cc1sc2nc(COC(=O)c3c(F)cccc3F)[nH]c(=O)c2c1C	none (no result: ALOX12 inhib, HPGD block, PNC assembly inh)
Cc1cc(Br)c(OCc2ccc(C(=O)N/N=C3\CC4CC=CC34)cc2)c(Br)c1 (stereo not drawn)	Lamin A splicing inconclusive, ALDH1A1 block 8.9µM, HPGD block 13µM
Cc1cc(Nc2ccc(Cl)cc2)n(-c2cccc(Cl)c2)n1	Lamin A splicing inconclusive
CCOC(=O)c1noc2nc(C)n(CC(=O)NC(C)CC)c(=O)c12 (stereo not drawn)	none (no result: ALOX12 inhib, ALDH1A1 block, HPGD block, PNC assembly inh)
C=CCn1c(Sc2ncc([N+](=O)[O-])s2)n[nH]c1=O	ALDH1A1 block 2µM (no result: ALOX12 inhib, Lamin A splicing, HPGD block, PNC assembly inh)
O=[N+]([O-])c1ccc(N2CCCCC2)cc1N1CCOCC1	none
COc1ccc(NCc2nnc(SCC(=O)c3ccc(OC)cc3)o2)cc1	ALDH1A1 block 16µM, PNC assembly inh inconclusive
O=C(O)C1CC(=O)N(CCC23CC4CC(CC(C4)C2)C3)C(=Nc2ccccc2)S1 (stereo not drawn)	ALDH1A1 block inconclusive (no result: Lamin A splicing, PNC assembly inh)
CCN(C(=O)CSc1nc2ccccc2n1CC(=O)Nc1ccccc1C)c1ccccc1	none (no result: ALOX12 inhib, ALDH1A1 block, HPGD block, PNC assembly inh)
COC(=O)c1ccc(NC(=O)CSc2nccn2CCc2ccccc2)cc1	ALDH1A1 block 20µM
O=C(NCCOC(=O)c1ccc(C(=O)OCCNC(=O)c2ccccc2)o1)c1ccccc1	ALDH1A1 block inconclusive, HPGD block 7.9µM
CC(C)(C)N(NC(=O)OCc1ccccc1)C(=O)c1ccccc1	Lamin A splicing inconclusive, PNC assembly inh -80
Cc1ccc(-n2ncc(Br)c(Br)c2=O)cc1	ALDH1A1 block 3.16µM (no result: ALOX12 inhib, Lamin A splicing, HPGD block, PNC assembly inh)
CN(O)/C=N/C(=S)Nc1ccc(Cl)cc1Cl	ALDH1A1 block 1.6µM (no result: ALOX12 inhib, HPGD block, PNC assembly inh)
CNS(=O)(=O)c1ccc(NC(=S)Nc2ccc3c(c2)OCO3)cc1	ALDH1A1 block 5µM (no result: ALOX12 inhib, Lamin A splicing, HPGD block, PNC assembly inh)
CCC(C(=O)C(C)C(O)C(C)CCc1ccc(C)c(O)c1C(=O)O)C1OC(CC)(C2CC[C@@](O)(CC)C(C)O2)CC1C (stereo partly drawn)	Lamin A splicing inconclusive (no result: PNC assembly inh)
O=C(CSc1nc(=O)n(Cc2ccco2)c2c1CCC2)NCc1ccccc1	none (no result: ALOX12 inhib, ALDH1A1 block, HPGD block, PNC assembly inh)
